In ChEMBL document CHEMBL3433997, “St. Jude Leishmania screening dataset” (2016) one finds inhibition data, which are given here for 40 molecules.

The structures appear in SMILES notation.

For this experiment, the target named is Glucose transporter (Leishmania mexicana) (UniProt O61059). In words: ST_JUDE_LEISH: Cytotoxicity at 2uM final concentration against transgenic Leishmania Mexicana promastigotes LmGT2 that are glucose transport deficient and complemented with the L. Mexicana glucose transporter 2. Activity is measured by DNA content using SYBR green in vitro. It is filed as functional.
One may read the inhibition as the relative decrease from the control value, in per cent. In the case of `O=C(NC1CCC(CCN2Cc3ccc(Br)cc3C2)CC1)c1cccc(-c2cccnc2)c1` (stereo not given), the inhibition is -1.16%. For the molecule `Cc1c(CNCCCNc2cc(=O)c3ccccc3[nH]2)sc(-c2ccco2)c1Br`, the inhibition came to 13.9%. With `CCCCCCNC(=O)C1Cc2c([nH]c3ccc(F)cc23)C2(CCN(Cc3ccccc3)CC2)N1` (stereo not given), the inhibition turned out to be 7.57%.

Regarding `c1cc2[nH]c(CCCCc3nc4cc(C5=N[C@H]6CCCC[C@H]6N5)ccc4[nH]3)nc2cc1C1=N[C@H]2CCCC[C@H]2N1`, the inhibition was 8.87%. For the molecule `COc1ccc(CNCc2cccc(-c3cccc(-c4nc5ccccc5[nH]4)c3)c2)cc1`, the inhibition came out at 3.04%. With `CCOC(=O)c1ccc(NC(=O)N[C@@H](Cc2ccccc2)C(=O)NC2CCN(Cc3ccc(O)c(OC)c3)C2)cc1` (stereo not given in full), the inhibition was determined as 3.01%. As to `Cc1nc(N)nc(N)c1C#CC1CCCC1`, the inhibition amounted to 2.76%. Consider `Ic1cc(CNC2CCCCC2)ccc1OCc1cccc(COc2ccc(CNC3CCCCC3)cc2I)c1`, for which the inhibition turned out to be 2.65%. Turning to `Cc1cccc2nc(-c3cccc(-c4ccc(CN5CCN(CCO)CC5)cc4)c3)[nH]c12`, the inhibition is -0.97%. In the case of `CN(C)CCC(O)(c1ccc(Br)cc1)c1cccnc1` (stereo not given), the inhibition amounted to 0.51%. On to `Cc1nnc2c(NC(=O)NC3CCCC3)cc3ccc(-c4cccc(CN(C)C)c4)cc3n12`, for which the inhibition was 0.64%. As for `CC(Oc1cccc(Cl)c1)C(=O)N1CCc2ccccc21` (stereo not given), the inhibition was -1.29%. Turning to `CS(=O)(=O)c1ccc(-n2nc(C(F)(F)F)cc2-c2ccc(C=NOCC(=O)O)o2)cc1`, the inhibition is -0.38%. In the case of `Cc1nnc(N2C(=N)SC(=Cc3ccc(-c4ccc(OC(F)(F)F)cc4)o3)C2=O)s1`, the inhibition turned out to be 3.61%.

On to `O=C(Nc1ccc(-c2nc3ccccc3[nH]2)cc1)c1cncc(Br)c1`, for which the inhibition was found to be 1.81%. The same measure for `CCN(C1CCCCC1)S(=O)(=O)c1ccc(OC)c(N2CCN(C(=O)C(Cl)(Cl)Cl)CC2)c1`: -0.47%; for `O=C(/C=C/c1ccc(Cl)c(Cl)c1)NCCCCCN1CCC(NC(=O)Nc2ccc(Cl)cc2F)CC1`: 2.48%; for `Cc1cc(C)n(-c2nc(Nc3cccc(C(F)(F)F)c3)nc(-n3nc(C)cc3C)n2)n1`: -1.11%. With `CC(=O)c1ccc(NC(=O)Nc2ccc(N(C)c3ccnc(Nc4cccc(CS(C)(=O)=O)c4)n3)cc2)cc1`, the inhibition worked out at 4.04%. Take `Cc1cccc2nc(-c3ccc(-c4ccc(CN5CCN(c6ccncc6)CC5)cc4)cc3)[nH]c12`: the inhibition was 13.4%. On to `Nc1ncnc2nc(-c3ccc(F)cc3)cc(-c3ccc(NC(=O)c4ccccc4)cc3)c12`, for which the inhibition came to 2.02%. The same measure for `Cc1[nH]c(C)c(-c2ccc(OCc3ccc(OC(F)(F)F)cc3)nc2)c(=O)c1Br`: 3.44%; for `Clc1ccc2c(NCCc3ccccc3)ccnc2c1`: 2.56%; for `OC(CNCCCCCCNCC(O)c1ccc(Cl)c(Cl)c1)c1ccc(Cl)c(Cl)c1` (stereo not given): 3.55%. As to `O=C(Nc1ccc(-c2ccccc2)cc1)Nc1cccc(Cn2nc(Cl)c(N3CCCNCC3)cc2=O)c1`, the inhibition was 0.24%. Regarding `O=C(Nc1cccnc1)c1cc(-c2cc(Cl)ccc2O)n[nH]1`, the inhibition was 3.15%. For the molecule `CCN(CC)c1ccc2nc(N)nc(N)c2c1Cl`, the inhibition is 4.52%.

Take `CCN(CC)c1ccccc1CNC(=O)c1cc(Cl)c(N)cc1OC`: the inhibition came out at 8.59%.

With `COc1ccc2nccc(N3C[C@H]4C[C@@H]3CN4CCNCc3ccc4c(n3)NC(=O)CS4)c2n1`, the inhibition was -1.32%.

As for `CC1CN(Cc2ccc(C#N)cc2)CCN1c1ccc(NC(=O)c2cccs2)cc1` (stereo not given), the inhibition turned out to be 8.98%.

With `Cc1ccc2c(O)c([N+](=O)[O-])c(O)nc2c1`, the inhibition was found to be 1.6%.

As for `O=C(O)CNCC(O)c1ccccc1` (stereo not given), the inhibition turned out to be 0.29%.

Take `COc1ccc(F)cc1-c1ccc(C(=O)N2CCCN(c3ccc(C#N)cn3)CC2)cc1`: the inhibition is -5.82%. For `COc1c(C2=CCN(CCCCNC(=O)c3ccc(-c4ccc(C#N)cc4)cc3)CC2)c(C)cc2c1C(C)(C)CCC2(C)C`, the inhibition came out at 0.96%.

`O=C(Nc1ccccc1-c1nc2ccccc2s1)C(Cl)(Cl)Cl`: the inhibition came to 0.54%. For `Cc1cc(NCCC(=O)NCc2cccc(F)c2)nc(NCCc2ccc(F)cc2)n1`, the inhibition came to 3.7%. With `CN(Cc1cccc(F)c1)C1CCN(c2cc(NC(=O)c3ccc(F)cc3)ccn2)CC1`, the inhibition was 6.94%. The same measure for `Fc1ccccc1C=NN=c1cc[nH]c2ccc(C(F)(F)F)cc12`: 2.13%; for `CCc1cccc(OCCCON2C(=N)N=C(N)NC2(C)C)c1`: 8.16%; for `Cc1cccc2nc(-c3cccc(-c4ccc(CNCCc5ccncc5)cc4)c3)[nH]c12`: -0.84%.
